Data reported in PubChem BioAssay AID589 (National Center for Advancing Translational Sciences (NCATS), 2007).
Out of some 59,000 compounds screened, about 6,200 (11%) were called active. Not shown: some 9% with an inconclusive outcome. Rule as the data show it: active = max dye-equivalent concentration above about 10 nM; inconclusive = mostly about 1.1 nM to 9.6 nM; inactive = weaker than that. The entries come from a sample that favours actives as a whole.

Assay: qHTS Assay for Spectroscopic Profiling in 4-MU Spectral Region
Details: compound autofluorescence, 340/450 nm, 4-MU equivalents; active compounds read high
Procedure, shortened: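 Intrinsic fluorescence at 340/450 nm (ex/em) was read after 15 min at room temperature in pH 8.0, 100 mM Tris. Each compound concentration expressed as 4-MU-equivalent concentration from a six-point 4-MU standard series on each plate.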

Row | SMILES | max dye-equivalent concentration
1 | Cc1nn(-c2ccccc2)c(C)c1C(=O)OCC(=O)NC(=O)NC1CCCCC1 | inactive
2 | COC(=O)[C@H](C)NC(=O)Nc1ccc(OC(F)(F)F)cc1 | inactive
3 | C=C(Br)Cn1c(CCCC)nc2ccccc21 | inactive
4 | O=C(Nc1c(Cl)cccc1Cl)C1CCC1 | inactive
5 | O=C(NCCN1CCOCC1)c1c(F)c(F)c(F)c(F)c1F | inactive
6 | CCCC(=O)Nc1ccc(C(=O)NCCCn2ccnc2)cc1 | inactive
7 | COc1ccc2[nH]c(=O)c(-c3noc(-c4ccc(F)cc4)n3)cc2c1 | 12 nM (active)
8 | COc1ccc2[nH]c3c(=O)n(Cc4ccco4)cnc3c2c1 | 92 nM (active)
9 | Cc1ccc(C(=O)O)cc1S(=O)(=O)NCC1CCCO1 (stereo unspecified) | inactive
10 | COC(C)(C)[C@]12CC(O)(C(C)C)ON1[C@H]1CCCCC1N2O (stereo partly specified) | inactive
11 | Cc1ccc(OCc2nc(C#N)c(N3CCCC3)o2)cc1 | inactive
12 | CC1CN(C2CCCCC2)c2nc3c(c(=O)n(C)c(=O)n3C)n2C1 (stereo unspecified) | inactive
13 | COCCNC(=O)C(c1ccc(C)o1)N(Cc1cccs1)C(=O)c1snc(C(N)=O)c1N (stereo unspecified) | 110 nM (active)
14 | CN(CC(=O)NC1CCCCC1)S(=O)(=O)c1ccc(Br)s1 | inactive
15 | N=c1c2c3c(sc2ncn1CCCN1CCOCC1)CCCCC3 | inactive
16 | CCOc1ccc2c(c1)cc(CN(C(=O)CC)C1CCCCC1)c1nnnn12 | inactive

Row | SMILES | max dye-equivalent concentration
17 | COc1ccc(C(=O)NCc2cn3ccccc3n2)cc1 | inactive
18 | Cc1ccc2[nH]c3c(c2c1)CN(C(=O)CN1CCN(c2ccccc2)CC1)CC3 | inactive
19 | Cc1cc(C)nc(NC2=NCC(=O)N2c2ccc(Cl)cc2)n1 | inactive
20 | Cc1noc(C)c1C(=O)Nc1ccccn1 | inactive
21 | COc1ccc(OC)c(C(=O)CSc2nnc(-c3cccs3)o2)c1 | 150 nM (active)
22 | Cc1ccccc1N1CCN(S(=O)(=O)C[C@@]23CC[C@H](C[C@H]2NC(=O)[C@@H](N)CCS(C)(=O)=O)C3(C)C)CC1 | inactive
23 | Cc1cc(C)c2c(n1)nn1c(N3CCN(c4cccc(Cl)c4)CC3)cc(C)nc21 | 100 nM (active)
24 | CC(C)(C)n1nnc(CCc2nnn(C(C)(C)C)n2)n1 | inactive
25 | c1n[nH]c(NCc2ccc3c(c2)OCO3)n1 | inactive
26 | O=C(O)CN1C(=O)CC(Cc2ccccc2)C1=O (stereo unspecified) | inactive
27 | CC1(C)C(=O)C2(CCCCC2)C(=O)OC1c1cccs1 (stereo unspecified) | inactive
28 | Fc1ccc2nc(N3CCCCC3)sc2c1 | inactive
29 | CCn1c(SCC(=O)NCC2CCCO2)nc2cc(S(=O)(=O)N3CCCCC3)ccc21 (stereo unspecified) | inactive
30 | CCOC(=O)c1c(C)[nH]c(C(=O)COc2ccc3c(c2)OCO3)c1C | inactive
31 | Cn1c(=O)n(C)c2cc(CNc3ccc(N4CCOCC4)c(C(=O)O)c3)ccc21 | 18 nM (active)
